Assay results: PubChem BioAssay (NCATS)
“And” between values parts separate entries of the source, which are not always exact repeats. Identical values can stand only once. Unmarked numbers belong to inactive results. Records with an inconclusive call do not appear. The source made the active and inactive calls. Unless noted, the call rests on the fitted dose curve; in most records, active means well fitted curve in the direction sought with a large enough effect; inconclusive means small, poorly fitted or top-dose-only effect, or another doubt; inactive means no such curve, though single readings can be large; an effect the other way counts as inactive or inconclusive.

Assays:
[1] = qHTS assay for small molecule activators of the p53 signaling pathway (AID 651743; active means well fitted activation curve with a large enough effect in the signal ratio, not every such curve was filed as active; the % refers to the signal ratio; further: series mostly up to about 92 µM; % of control where 0% means no effect); details: HCT-116 p53RE-bla, beta-lactamase FRET ratio, 16 h; activation: stronger effect = higher value
Method in brief: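 Here HCT-116 cells with an integrated p53-responsive beta-lactamase gene were incubated with compounds (16 hours, 37 C) after a 5-hour plating period; beta-lactamase activity was detected as fluorescence intensity via B/G FRET substrate.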

[2] = qHTS assay for small molecule activators of the nuclear factor-kappa B (NF-kB) signaling pathway (AID 651749; active means well fitted activation curve with a large enough effect in the signal ratio; the % refers to the signal ratio; further: series mostly up to about 77 µM; % of control where 0% means no effect); details: NF-kB-bla ME-180 cells, beta-lactamase FRET ratio, 16 h; stronger effect = higher value
Method in brief: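 Beta-lactamase reporter expression, controlled by NF-kB response elements in ME-180 cells, was quantified fluorometrically via FRET disruption; cells at 2,000/well had been incubated with 23 nL test compound for 16 hr.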

[3] = qHTS assay for small molecule disruptors of the mitochondrial membrane potential - 5 hr assay (AID 651755; calls by dose curve; further: nearly all actives have a fitted effect of over 40% in size; further: potency means the concentration at half of the fitted maximal effect)
Method in brief: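 Seed HepG2 overnight, add compound, incubate 5 hr at 37C and 5% CO2, stain 30 min with Mito-MPS, then measure monomer (490/535 nm) and aggregate (540/590 nm) fluorescence.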

[4] = qHTS assay to identify small molecules that stimulate interleukin-8 (IL-8) secretion (AID 651758; active means well fitted activation curve with a large enough effect in the signal ratio; the % refers to the signal ratio; further: potency means the concentration at half of the fitted maximal effect; on activation: 0% is about no effect)
Method in brief: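 Quantitative HTS in THP-1 monocytic cells at 2000 cells per well, with 16 hrs compound incubation at 37 C. IL-8 in the medium was then quantified by HTRF immunoassay, read after 1-3 hrs at room temperature.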

[5] = qHTS assay for environmental chemicals that activate the Aryl hydrocarbon Receptor (AhR) signaling pathway (AID 651777); details: 1A2-DRE human hepatoma cells, luciferase, 24 h; activation: stronger effect = higher value; further: nearly all actives have a fitted effect of over 15% in size; further: potency means the concentration at half of the fitted maximal effect; on activation: % of control where 0% means no effect
Method in brief: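 Human hepatoma 1A2-DRE cells, stably carrying a dioxin response element and CYP1A2 promoter driving luciferase, were exposed to compounds for 24 hr at 37 C and 5% CO2. Luciferase signal was then read after 30 min One-Glo at room temperature.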

[6] = target: Peroxisome proliferator-activated receptor alpha (Homo sapiens) (UniProt Q07869); assay: qHTS assay for small molecule agonists of the peroxisome proliferator-activated receptor alpha (PPARalpha) signaling pathway (AID 651778); details: PathHunter PPARalpha complementation, chemiluminescence, 6 h; stronger effect = higher value; further: % of control where 0% means no effect
Chain of Peroxisome proliferator-activated receptor alpha (Homo sapiens) (Q07869 whole entry, looked up): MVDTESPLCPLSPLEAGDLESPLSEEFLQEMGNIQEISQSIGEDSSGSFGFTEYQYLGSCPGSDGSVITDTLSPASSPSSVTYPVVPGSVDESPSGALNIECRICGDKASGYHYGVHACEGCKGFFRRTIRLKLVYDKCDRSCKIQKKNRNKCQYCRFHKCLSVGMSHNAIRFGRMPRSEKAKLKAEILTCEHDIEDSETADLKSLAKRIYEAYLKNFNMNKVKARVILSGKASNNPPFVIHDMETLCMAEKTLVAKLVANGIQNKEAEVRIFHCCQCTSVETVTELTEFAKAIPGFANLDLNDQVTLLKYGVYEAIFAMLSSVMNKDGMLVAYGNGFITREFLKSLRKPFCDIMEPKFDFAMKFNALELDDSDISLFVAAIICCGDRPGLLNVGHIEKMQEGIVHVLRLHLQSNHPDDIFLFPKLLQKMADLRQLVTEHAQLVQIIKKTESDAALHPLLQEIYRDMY
Method in brief: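 Cells plated at 2,000/well and held overnight at 37 C, 5% CO2, then compound added by pin tool for 6 hr; after PathHunter detection reagent and 60 min at room temperature, chemiluminescence from enzyme complementation was read.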

[7] = target: Nuclear receptor ROR-gamma (Homo sapiens) (UniProt P51449); assay: qHTS assay for small molecule antagonists of the retinoid-related orphan receptor gamma (ROR-gamma) signaling pathway (AID 651802);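 further: CHO cells with doxycycline-induced ROR-gamma expression; luciferase reporter luminescence driven by ROR response element; series mostly up to about 92 µM; on the % scale 0 is the no-effect control and ±100 the full control effect; nearly all actives have a fitted effect of over 60% in size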
Chain of Nuclear receptor ROR-gamma (Homo sapiens) (P51449 whole entry, looked up): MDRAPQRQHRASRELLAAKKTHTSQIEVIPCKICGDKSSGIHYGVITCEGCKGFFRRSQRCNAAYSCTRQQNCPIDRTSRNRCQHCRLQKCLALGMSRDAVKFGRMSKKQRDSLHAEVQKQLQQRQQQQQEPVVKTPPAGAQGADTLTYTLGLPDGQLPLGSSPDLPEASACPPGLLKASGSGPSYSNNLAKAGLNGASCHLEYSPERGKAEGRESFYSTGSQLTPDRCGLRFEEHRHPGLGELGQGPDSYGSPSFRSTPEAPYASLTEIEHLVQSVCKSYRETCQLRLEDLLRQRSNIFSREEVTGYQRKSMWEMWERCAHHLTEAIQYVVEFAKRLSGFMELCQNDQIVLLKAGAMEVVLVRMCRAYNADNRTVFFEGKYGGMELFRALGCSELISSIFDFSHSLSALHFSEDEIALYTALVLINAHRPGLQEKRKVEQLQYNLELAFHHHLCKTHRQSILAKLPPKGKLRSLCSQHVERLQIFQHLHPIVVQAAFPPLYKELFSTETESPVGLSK
Method in brief: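 Doxycycline-induced reporter activity in engineered CHO cells (TET-inducible ROR, RORE-LUC) was measured by luminescence after 16hr compound exposure at 37C.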

[8] = qHTS assay for small molecule agonists of the antioxidant response element (ARE) signaling pathway measured by Nrf2-dependant transcriptional activity (AID 720636; active means well fitted curve in the direction sought with a large enough effect in the repeat runs; an effect the other way counts as inactive or inconclusive; further: % of control where 0% means no effect)
Method in brief: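 ARE-luc HepG2 cells carrying an Nrf2-responsive luciferase reporter were plated in medium with 1% dialyzed FBS, left 6 hr at 37 C to attach, then exposed to compound for 16 hr. Luciferase luminescence was read after ONE-Glo addition.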

[9] = qHTS assay for small molecule antagonists of the retinoid-related orphan receptor gamma (ROR-gamma) signaling pathway - cell viability counter screen (AID 720652; active means well fitted curve in the direction sought with a large enough effect in the repeat runs; an effect the other way counts as inactive or inconclusive;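 further: CHO reporter cells with doxycycline-induced ROR-gamma expression; series mostly up to about 92 µM; compound exposure lasted 16 hr before ATP read; on the % scale 0 is the no-effect control and ±100 the full control effect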)
Method in brief: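 ATP-based viability readout in the ROR-gamma reporter CHO cells after 16 hr compound exposure under doxycycline induction.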

[10] = qHTS assay for small molecule agonists of the antioxidant response element (ARE) signaling pathway measured by Nrf2-dependant transcriptional activity - cell viability counter screen (AID 720653; active means well fitted curve in the direction sought with a large enough effect in the repeat runs; an effect the other way counts as inactive or inconclusive; further: on the % scale 0 is the no-effect control and ±100 the full control effect); details: ARE-bla HepG2 viability, CellTiter-Glo ATP luminescence, 16 h; stronger effect = lower value
Method in brief: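 ARE-bla HepG2 cells (2,000/well) rested 5 hrs at 37C/5% CO2, then exposed to compounds in DMSO for 16 hrs. Viability was read in the same wells as intracellular ATP by luminescence, 30 min at room temperature after reagent addition.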

[11] = qHTS Assay for Identifying Gametocytocidal Compounds (AID 743244);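 further: on the % scale 0 is the no-effect control and ±100 the full control effect; actives lower the fluorescent signal which means gametocytes are killed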; details: P. falciparum 3D7 stage III-V gametocytes, alamarBlue, 72 h; max response: stronger effect = lower value
Method in brief: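 A resazurin-based viability read-out was applied to mature P. falciparum gametocytes: 72 h compound treatment, then 24 h dye incubation, with falling fluorescence signalling gametocytocidal effect.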

[12] = qHTS assay for small molecule disruptors of the mitochondrial membrane potential - 1 hr assay (AID 651754; calls by dose curve; further: nearly all actives have a fitted effect of over 35% in size; further: potency means the concentration at half of the fitted maximal effect)
Method in brief: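 In this qHTS format, a 1 hr compound treatment of HepG2 cells precedes Mito-MPS staining, and membrane potential is judged from aggregate (red) against monomer (green) fluorescence intensity.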

[13] = qHTS for compounds that reverse cellular toxicity of Amyloid beta (A-beta) peptide in yeast: LOPAC Validation Assay (AID 720559);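 further: plate controls were DMSO for no effect and equimolar ferric chloride plus clioquinol rescue for full effect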
Method in brief: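 OD600 growth readout after 48 hr at 30 C; A-beta-toxic yeast plus pinned compounds in medium. Normalization: DMSO = negative, equimolar FeCl3 + clioquinol = positive.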

[14] = qHTS for Activators of Parkin Expression: LOPAC Validation Assay (NLuc Reporter) (AID 720572;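 further: 0% = DMSO and 100% = positive control compound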)
Method in brief: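 Cells harboring the Parkin-promoter coincidence reporter were treated for 24 h at seven concentrations. NLuc output was measured sequentially after the FLuc channel and scaled between DMSO and positive control values.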

[15] = target: T1, Hexokinase-4 (Homo sapiens) + Glucokinase regulatory protein (Homo sapiens) (UniProt P35557+Q14397); assay: qHTS assay for inhibitors of recombinant human GCK-GKRP interaction: Diaphorase-coupled assay (AID 743205)
T1 sequence (P35557 whole entry, looked up): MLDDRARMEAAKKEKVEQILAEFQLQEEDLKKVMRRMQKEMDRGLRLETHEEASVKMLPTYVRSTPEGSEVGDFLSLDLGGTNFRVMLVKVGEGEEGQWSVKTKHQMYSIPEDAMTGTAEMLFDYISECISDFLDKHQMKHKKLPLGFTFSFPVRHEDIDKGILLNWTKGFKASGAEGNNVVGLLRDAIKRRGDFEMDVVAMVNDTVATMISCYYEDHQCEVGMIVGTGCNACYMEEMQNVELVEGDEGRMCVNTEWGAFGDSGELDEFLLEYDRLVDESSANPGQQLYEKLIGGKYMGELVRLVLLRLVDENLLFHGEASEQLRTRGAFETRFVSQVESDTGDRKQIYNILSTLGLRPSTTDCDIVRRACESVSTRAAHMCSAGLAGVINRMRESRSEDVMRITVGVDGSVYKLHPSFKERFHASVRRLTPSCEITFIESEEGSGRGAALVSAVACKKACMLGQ
T1 sequence (Q14397 whole entry, looked up): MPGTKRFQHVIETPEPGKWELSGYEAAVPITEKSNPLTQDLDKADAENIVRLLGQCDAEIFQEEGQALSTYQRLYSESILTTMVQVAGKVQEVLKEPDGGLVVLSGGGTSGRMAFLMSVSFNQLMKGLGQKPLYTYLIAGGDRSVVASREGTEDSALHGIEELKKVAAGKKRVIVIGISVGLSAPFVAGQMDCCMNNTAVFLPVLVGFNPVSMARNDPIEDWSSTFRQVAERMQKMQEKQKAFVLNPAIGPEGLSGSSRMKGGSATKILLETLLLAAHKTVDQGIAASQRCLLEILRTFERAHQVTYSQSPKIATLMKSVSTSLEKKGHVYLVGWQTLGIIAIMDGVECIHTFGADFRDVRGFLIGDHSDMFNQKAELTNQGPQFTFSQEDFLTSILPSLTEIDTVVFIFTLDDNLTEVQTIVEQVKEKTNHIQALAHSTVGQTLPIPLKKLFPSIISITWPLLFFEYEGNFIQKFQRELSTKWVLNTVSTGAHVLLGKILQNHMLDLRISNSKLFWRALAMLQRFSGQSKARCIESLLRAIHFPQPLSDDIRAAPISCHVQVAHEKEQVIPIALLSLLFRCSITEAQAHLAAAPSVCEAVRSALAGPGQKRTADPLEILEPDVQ
Method in brief: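 Resorufin fluorescence (525/590 nm), read each minute over 30 min, reports GCK activity coupled via G6PDH and diaphorase. Reaction: 10 nM GST-GCK, 10 nM FLAG-GKRP, 5 mM glucose, 0.4 mM ATP, 0.15 mM NADP+, 0.1 mM resazurin.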

[16] = target: T1, Hexokinase-4 (Homo sapiens) + Glucokinase regulatory protein (Homo sapiens); assay: qHTS assay for inhibitors of recombinant human GCK-GKRP interaction: ADP-Glo assay (AID 743206);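 further: plate controls were DMSO plus enzyme for no effect and no enzyme for full effect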
Method in brief: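 Pin-transferred compounds meet a 15 nM GST-GCK/15 nM FLAG-GKRP/2 uM S6P mix (dispense concentrations). ATP is then added to 0.4 mM final with 5 mM glucose, and the reaction runs 60 min at room temperature. ADP is quantified luminescently.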

[17] = target: T1, Hexokinase-4 (Homo sapiens) + Glucokinase regulatory protein (Homo sapiens); assay: qHTS assay for inhibitors of recombinant human GCK-GKRP interaction: HTRF assay (AID 743207);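 further: 0% = DMSO with GCK present and -100% = DMSO wells lacking GCK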
Method in brief: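 HTRF read-out (ex 320 nm; 615/665 nm emission) after 60 min RT equilibration of 5 nM GST-GCK, 5 nM FLAG-GKRP, 2 uM S6P, compound and anti-FLAG/anti-GST detection antibodies; signal normalized between DMSO wells with and without GCK.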

[18] = target: Tumor necrosis factor (Homo sapiens) (UniProt P01375); assay: qHTS assay to identify small molecules that stimulate Tumor Necrosis Factor-alpha (TNF-alpha) secretion (AID 651757; active means well fitted curve in the direction sought with a large enough effect in the signal ratio; the % refers to the signal ratio; further: 0% is about no effect)
Chain of Tumor necrosis factor (Homo sapiens) (P01375 whole entry, looked up): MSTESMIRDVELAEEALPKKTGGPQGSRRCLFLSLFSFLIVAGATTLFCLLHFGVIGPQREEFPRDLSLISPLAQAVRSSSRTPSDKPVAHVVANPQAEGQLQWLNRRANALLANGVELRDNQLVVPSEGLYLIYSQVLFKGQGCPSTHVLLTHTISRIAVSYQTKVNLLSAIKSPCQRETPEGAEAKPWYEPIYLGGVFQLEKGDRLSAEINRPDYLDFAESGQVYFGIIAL
Method in brief: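 Using 3000 THP-1 cells per well, compounds and controls were applied for 17 hrs at 37 C. Detection followed with two labeled anti-TNF-alpha antibodies (cryptate donor, XL665 acceptor) for 3 hr at room temperature, measured by TR-FRET.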

Compound | activation [1] | activation [2] | Potency [3] | Potency [4] | activation [5] | max response [6] | Potency [7] | Potency [8] | outcome [9] | max response [10] | max response [11] | Potency [12] | Potency [5] | outcome [13] | outcome [14] | outcome [15] | outcome [16] | outcome [17] | Potency [18]
Oc1cccc(O)c1O | 2.6% | 2.45% | inactive | 75 µM (active) | -0.8% | 0.0177% | inactive | inactive | inactive | -24.8% | -2.15% | – | – | – | – | – | – | – | –
Nc1ccc(N=Nc2ccccc2)c(N)n1 | 2.09% and 13.7% | -0.825% | 16.8 µM (active) | – | – | -8.45% and -6.87% | inactive | – | – | -11.4% and -26.2% | -8.48% | 18.8 µM (active) | 39.8 µM (active) and 44.7 µM (active) | – | – | – | – | – | –
Oc1ccc(/C=C/c2cc(O)cc(O)c2)cc1 | 5.17% and 7.3% | 5.67% | 5.31 µM (active) | – | – | -3.92% and -4.52% | inactive | – | inactive | 7.43% and -3.23% | -0.421% and 10.7% | 1.88 µM (active) | 25.1 µM (active) | inactive | inactive | inactive | inactive | inactive | –
Nc1ncnc2c1ncn2[C@H]1CC[C@@H](CO)O1 | -6.3% and -2.15% | -1.92% | inactive | inactive | 3.83% and -0.699% | -1.88% and -2.98% | inactive | inactive | inactive | -18.5% and 2.96% | – | inactive | – | – | – | – | – | – | inactive
OCCOCCOCCO | 1.43% and -1.5% | -1.02% and -0.204% | – | – | – | 0.91% and -3.36% | – | inactive | – | -9.26% and -13.2% | -2.42% | – | – | – | – | – | – | – | –
CCCCC | 2.34% | -0.668% | inactive | – | – | -0.71% | inactive | inactive | inactive | -14.6% | 2.54% | inactive | – | – | – | – | – | – | inactive
C[C@H](CCC(=O)O)[C@H]1CC[C@H]2[C@@H]3[C@H](O)C[C@@H]4C[C@H](O)CC[C@]4(C)[C@H]3C[C@H](O)[C@]12C | -1.29% | -0.745% | inactive | – | -1.36% | 0.161% | inactive | inactive | inactive | 1.94% | -6.23% | inactive | – | – | – | – | – | – | inactive
C[C@H](CCC(=O)O)[C@H]1CC[C@H]2[C@@H]3CC[C@@H]4C[C@H](O)CC[C@]4(C)[C@H]3C[C@H](O)[C@]12C | -2.17% | 0.346% | inactive | – | -0.635% | -0.194% | – | inactive | inactive | -10.6% | 6.91% | inactive | – | – | – | – | – | – | inactive
C[Si](C)(C)O[Si](C)(C)C | -3.5% | -1.12% | – | – | 1.01% | -0.124% | – | inactive | – | -6.75% | 4.27% | – | – | – | – | – | – | – | –
CO/N=C(/C(=O)N[C@@H]1C(=O)N2C(C(=O)O)=C(COC(N)=O)CS[C@H]12)c1ccco1 | 1.84% | -0.141% | inactive | – | -0.274% | -0.921% | inactive | inactive | inactive | 4.41% | – | inactive | – | – | – | – | – | – | inactive
NCCN | 3.88% | -0.458% | inactive | – | -1.15% | -6.55% | inactive | inactive | inactive | -3.91% | 20.9% | inactive | – | – | – | – | – | – | inactive
CC(C)CCC[C@@H](C)[C@H]1CC[C@H]2[C@@H]3CC=C4C[C@@H](O)CC[C@]4(C)[C@H]3CC[C@]12C | -0.872% | 0.0919% | – | – | -1.61% | -0.612% | – | inactive | – | -4.46% | -0.629% | – | – | – | – | – | – | – | –
Cc1ccc(S(=O)(=O)O)cc1C | -1.09% | – | inactive | inactive | -1.47% | -6.39% | – | inactive | inactive | 12.7% | 1.6% | inactive | – | – | – | – | – | – | inactive
